The source made the active and inactive calls. Unless noted, the rule behind the calls is not given here.

Test [1] concerns Wnt5a (protein binding on small-molecule microarray). Nature of the test: Wnt5a binders on small-molecule microarray, primary screen, biophysical, 635/667 nm fluorescence (AID 1142).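 Note: fluorescence read at 667 nm with signal to noise per printed feature.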 Conditions: 635 nm fluorescence, higher = more signal.
Test [2] in a line: cell viability in Huh7 cells, primary screen, cytotoxicity control for HCV replication inhibitor project, CellTiter-Glo luminescence, basal, 48 h (AID 1143).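 Note: Huh7 hepatoma cells carrying a hepatitis C replication reporter with no stimulus; test concentration not given here.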 The following applies: Huh7 HCV replicon, higher = more signal, called active from +8 up or from −8 down.
The nature of test [3]: P. aeruginosa biofilm formation inhibitors, primary screen, PAO1 strain, BacTiter-Glo luminescence, LB-PBS (AID 1144). The following applies: 12 h, higher = more signal.
Test [4] is described as follows: CREB reporter modulators without forskolin, primary screen, cell-based, PC12, CRE-LacZ reporter, unstimulated (AID 1145). The following applies: no forskolin, luminescence, 4.5 h, higher = more signal, called active from +8 up or from −8 down.
Test [5] in a line: CREB reporter modulators under forskolin, primary screen, cell-based, PC12, CRE-LacZ reporter, forskolin-stimulated (AID 1146).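 Note: PC12 cells with 6xCRE LacZ reporter stimulated by forskolin 10 µM; beta-galactosidase reporter signal reflecting CREB driven transcription.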 The following applies: luminescence, 4.5 h, higher = more signal, called active from +8 up or from −8 down.
Test [6] has as its target Streptavidin (Streptomyces avidinii) (UniProt P22629). Nature of the test: streptavidin binders on small-molecule microarray, primary screen, artefact control for SMM compound annotation, biophysical, 635/667 nm fluorescence (AID 1147).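 Note: signal reflects streptavidin binding to arrayed compounds as a control protein.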 Conditions: streptavidin binding, higher = more signal.
A short description of test [7]: small-molecule binders of probe aInhba, primary screen, biochemical, small-molecule microarray, 635/667 nm fluorescence (AID 1148).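 Note: score merges 667nm spot fluorescence with signal-to-noise for antibody binding to printed compounds.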 The following applies: higher = more signal.
Test [8] deals with Torsin-1A (Homo sapiens) (UniProt O14656). Nature of the test: torsin A binders from cell lysate, primary screen, small-molecule microarray, wild-type, 635/667 nm (AID 1149). The following applies: COS7 hTOR1A-WT lysate, 635 nm fluorescence, higher = more signal.
Test [9] shares this target. Nature of the test: small-molecule binders of mutant TOR1A in lysate, primary screen, cell lysate, small-molecule microarray, COS7 lysate, 635/667 nm fluorescence (AID 1150).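 Note: score pools 667 nm emission and signal to noise measuring lysate protein binding.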 Conditions: COS7 hTOR1A mutant lysate, 635 nm fluorescence, higher = more signal.
Test [10] relates to Sonic hedgehog protein (Shh). Nature of the test: small-molecule binders of Shh protein, primary screen, biochemical, small-molecule microarray, 635/667 nm fluorescence (AID 1151).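 Note: Shh protein binding to compounds spotted on small-molecule microarray slides; score combines spot fluorescence intensity with signal-to-noise across triplicate slides.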 Conditions: small-molecule microarray binding, 635 nm fluorescence; higher = more signal.
Test [11] can be described thus: E. coli DRC41 culture turbidity changes, primary screen, E. coli filamentation inducer project, strain DRC41, OD650, 48 h (AID 1152).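 Note: E. coli MC1000 strain DRC41 lacking acrAB efflux pump and sulA.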 Conditions: E. coli DRC41 (acrAB sulA), higher = more signal, called active from +8 up or from −8 down.
Test [12] in a line: small-molecule binders of probe aLefty1, primary screen, biochemical, small-molecule microarray, 635/667 nm fluorescence (AID 1153).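 Note: score merges spot fluorescence with signal-to-noise ratio from the scanned slide images.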 The following applies: higher = more signal.
Test [13] is described as follows: PSAC antagonists in infected red cells, primary screen, cell-based, P. falciparum Indochina, OD700, 1 h (AID 1154). Conditions: P. falciparum Indochina infected RBC osmotic lysis, higher = more signal, called active from +8 up or from −8 down.
A short description of test [14]: PSAC antagonists in infected red cells, primary screen, cell-based, P. falciparum Indochina, OD700, 2 h (AID 1155).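 Note: lysis reports solute entry through the parasite surface anion channel PSAC; channel blockers reduce lysis of infected cells.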 Conditions: P. falciparum Indochina infected erythrocytes, osmotic lysis OD700; higher = more signal, called active from +8 up or from −8 down.
A short description of test [15]: osmotic lysis modulators in infected erythrocytes, primary screen, PSAC antagonist project, cell-based, P. falciparum Indochina, OD700, 3 h (AID 1156). The following applies: higher = more signal, called active from +8 up or from −8 down.
A short description of test [16]: PSAC antagonists in infected red cells, primary screen, cell-based, P. falciparum Indochina, OD700, 18 h (AID 1157). The following applies: P. falciparum Indochina infected erythrocytes, osmotic lysis OD700, 18 h; higher = more signal, called active from +8 up or from −8 down.
A short description of test [17]: modulators of S6 phosphorylation in cells, primary screen, cell-based, A549, cytoblot, luminescence, serum-stimulated (AID 1158).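 Note: serum-stimulated A549 lung adenocarcinoma cells; signal is phosphorylated S6 detected by cytoblot immunostaining with HRP secondary.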 The following applies: A549 phospho-S6 cytoblot, 5 h, higher = more signal.
Test [18] has as its target NADPH oxidase 2 (Homo sapiens) (UniProt P04839). The experiment in a line: NOX2-dependent H2O2 signal modulators, primary screen, NOX inhibitor project, cell-based, HEK293-NOX2, PMA-stimulated, Amplex Red fluorescence (AID 1159). Note: test concentration not given here. Conditions: 45 min, higher = more signal, called active from +8 up or from −8 down.
The target of test [19] is NADPH oxidase 4 (Homo sapiens) (UniProt Q9NPH5). The experiment in a line: NOX4-dependent H2O2 signal modulators, primary screen, NOX inhibitor project, cell-based, HEK293-NOX4, tetracycline-induced, Amplex Red fluorescence (AID 1160). Conditions: 45 min, higher = more signal, called active from +8 up or from −8 down.
Test [20] addresses NADPH oxidase 5 (Homo sapiens) (UniProt Q96PH1). Nature of the test: NOX5-dependent H2O2 signal modulators, primary screen, NOX inhibitor project, cell-based, HEK293-NOX5, Amplex Red fluorescence (AID 1161). Conditions: HEK293-NOX5, ionomycin, 45 min, higher = more signal.

Sequence of Torsin-1A (Homo sapiens) (O14656 whole entry, looked up): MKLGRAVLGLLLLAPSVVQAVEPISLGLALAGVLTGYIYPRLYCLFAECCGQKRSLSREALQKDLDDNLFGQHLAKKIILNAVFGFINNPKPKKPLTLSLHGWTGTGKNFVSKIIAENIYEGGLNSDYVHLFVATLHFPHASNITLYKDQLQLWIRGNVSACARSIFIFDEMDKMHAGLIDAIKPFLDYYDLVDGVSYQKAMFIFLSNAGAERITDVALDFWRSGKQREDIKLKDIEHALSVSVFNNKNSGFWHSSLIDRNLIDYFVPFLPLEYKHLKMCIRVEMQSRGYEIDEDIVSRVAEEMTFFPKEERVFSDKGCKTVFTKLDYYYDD
Sequence of Streptavidin (Streptomyces avidinii) (P22629 whole entry, looked up): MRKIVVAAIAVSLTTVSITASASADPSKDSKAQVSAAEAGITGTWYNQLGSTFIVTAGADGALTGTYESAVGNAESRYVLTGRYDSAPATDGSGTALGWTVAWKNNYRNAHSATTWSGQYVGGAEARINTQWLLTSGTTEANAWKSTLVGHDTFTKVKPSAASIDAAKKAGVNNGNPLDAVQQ
Sequence of NADPH oxidase 5 (Homo sapiens) (Q96PH1 whole entry, looked up): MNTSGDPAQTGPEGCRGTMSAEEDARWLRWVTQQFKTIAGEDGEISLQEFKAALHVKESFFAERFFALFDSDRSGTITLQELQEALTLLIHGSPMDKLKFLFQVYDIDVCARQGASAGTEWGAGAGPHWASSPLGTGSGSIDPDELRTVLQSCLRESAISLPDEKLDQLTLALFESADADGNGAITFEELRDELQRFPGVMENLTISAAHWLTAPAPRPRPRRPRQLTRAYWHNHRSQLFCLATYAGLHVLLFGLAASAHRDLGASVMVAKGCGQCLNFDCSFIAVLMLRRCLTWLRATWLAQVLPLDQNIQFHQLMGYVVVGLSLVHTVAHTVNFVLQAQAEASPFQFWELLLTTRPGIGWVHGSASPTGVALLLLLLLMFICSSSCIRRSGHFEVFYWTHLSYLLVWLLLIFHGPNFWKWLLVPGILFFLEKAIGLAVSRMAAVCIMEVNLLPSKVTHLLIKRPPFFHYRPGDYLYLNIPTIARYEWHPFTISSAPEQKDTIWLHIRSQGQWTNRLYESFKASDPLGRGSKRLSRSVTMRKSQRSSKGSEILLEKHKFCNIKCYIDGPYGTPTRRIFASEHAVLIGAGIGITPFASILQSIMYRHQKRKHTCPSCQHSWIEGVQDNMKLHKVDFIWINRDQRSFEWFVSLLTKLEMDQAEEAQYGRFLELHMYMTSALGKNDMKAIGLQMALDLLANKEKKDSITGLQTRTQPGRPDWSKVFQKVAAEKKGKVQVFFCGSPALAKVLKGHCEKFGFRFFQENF
Sequence of NADPH oxidase 2 (Homo sapiens) (P04839 whole entry, looked up): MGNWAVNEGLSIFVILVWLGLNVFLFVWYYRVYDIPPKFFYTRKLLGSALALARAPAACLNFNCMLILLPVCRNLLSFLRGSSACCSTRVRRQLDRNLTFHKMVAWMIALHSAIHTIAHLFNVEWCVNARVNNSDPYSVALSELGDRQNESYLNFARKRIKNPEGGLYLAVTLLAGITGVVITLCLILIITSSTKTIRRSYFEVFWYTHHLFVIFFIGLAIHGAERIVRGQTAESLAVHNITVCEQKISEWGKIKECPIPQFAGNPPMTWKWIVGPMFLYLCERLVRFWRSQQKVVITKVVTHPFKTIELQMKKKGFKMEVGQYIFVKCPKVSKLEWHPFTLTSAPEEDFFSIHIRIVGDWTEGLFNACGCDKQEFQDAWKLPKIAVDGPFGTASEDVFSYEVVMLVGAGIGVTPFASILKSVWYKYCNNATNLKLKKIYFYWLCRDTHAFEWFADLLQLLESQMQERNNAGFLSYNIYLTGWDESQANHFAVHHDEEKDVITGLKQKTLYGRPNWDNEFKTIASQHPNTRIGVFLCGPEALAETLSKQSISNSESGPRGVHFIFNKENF
Sequence of NADPH oxidase 4 (Homo sapiens) (Q9NPH5 whole entry, looked up): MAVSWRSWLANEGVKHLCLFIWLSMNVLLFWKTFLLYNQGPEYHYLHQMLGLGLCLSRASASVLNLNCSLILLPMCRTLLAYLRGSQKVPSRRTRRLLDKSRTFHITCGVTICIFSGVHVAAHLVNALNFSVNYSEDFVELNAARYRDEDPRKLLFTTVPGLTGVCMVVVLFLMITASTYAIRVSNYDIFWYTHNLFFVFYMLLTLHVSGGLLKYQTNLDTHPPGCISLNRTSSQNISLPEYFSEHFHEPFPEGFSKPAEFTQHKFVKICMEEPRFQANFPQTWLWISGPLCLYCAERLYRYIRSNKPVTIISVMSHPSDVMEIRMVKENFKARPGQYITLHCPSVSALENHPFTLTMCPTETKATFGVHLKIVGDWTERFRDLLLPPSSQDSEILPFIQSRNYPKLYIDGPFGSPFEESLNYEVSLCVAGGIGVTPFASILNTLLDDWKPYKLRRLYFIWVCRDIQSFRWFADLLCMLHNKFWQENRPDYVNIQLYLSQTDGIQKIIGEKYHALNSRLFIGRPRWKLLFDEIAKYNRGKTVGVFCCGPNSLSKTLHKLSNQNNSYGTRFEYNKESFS

`C=CCN1Cc2ccccc2[C@H]2OC(c3ccc(OCCCO)cc3)=N[C@@]2(CC=C)C1=O`: the composite z-score in [1] was 1.07; in [6] it was 0.998; in test [7], 0.268; with Torsin-1A (Homo sapiens) [8], 1.08; with Torsin-1A (Homo sapiens) [9] it was 0.475; in test [10], 1.91. Moreover, in [12], the composite z-score is 0.692. The z-score in test [2] is -3.16 (inactive); in test [3], -0.746 (inactive); in test [4], 0.0594 (inactive); in test [5] it was -1.58 (inactive); in test [11], 0.831 (inactive); in [13], 29.9 (active). Moreover, the z-score was 25.7 (active) in test [14]; 1.97 (inactive) in [15]; 6.4 (inactive) in test [16]; 0.0524 in test [17]; -1.66 (inactive) in test [18]; 0.367 (inactive) in test [19]. The same molecule gave a z-score in [20] of 0.034.

For the molecule `C=C(COC)/C(=C/C[C@H](OC(=O)c1ccncc1)c1ccccc1OCCO)c1cnc2ccccc2c1`, the composite z-score in [1] was determined as 0.488; in test [6], 0.294; in [7], 0.156; with Torsin-1A (Homo sapiens) [8], 1.57; in the test with Torsin-1A (Homo sapiens) [9] it was 1.42; in test [10] it was 2.22. In [12], the composite z-score came to 0.401. Also, the z-score is -0.854 (inactive) in [2]; -1.13 (inactive) in test [3]; 3.24 (inactive) in test [4]; 1.42 (inactive) in test [5]; 0.657 (inactive) in test [11]; 13 (active) in [13]. Further, the z-score in [14] is 1.86 (inactive); in test [15], 1.31 (inactive); in test [16], 0.553 (inactive); in [17], 0.513; in test [18], -1.85 (inactive); in test [19], -0.502 (inactive). Also, the z-score in test [20] is -0.71.

With `C#CCN([C@@H](Cc1ccc(O)cc1)C(=O)OC)[C@@H](/C=C/C1CC1)[C@H](O)Cc1ccccc1`, the composite z-score in test [1] is -0.595; in test [6] it was -0.492; in test [7] it was -0.128; with Torsin-1A (Homo sapiens) [8] it was -0.541; in the test with Torsin-1A (Homo sapiens) [9], -0.12; in test [10] it was 0.825. In test [12], this molecule gave a composite z-score of -0.294. Further, the z-score in test [2] is -5.26 (inactive); in test [3], 0.709 (inactive); in test [4], 16.1 (active); in test [5] it was 1.17 (inactive); in test [11] it was -1.08 (inactive); in test [13], 3.41 (inactive). Also, the z-score in test [14] was 0.761 (inactive); in test [15] it was -0.824 (inactive); in test [16], 0.353 (inactive); in [17], -0.839; in [18], 0.544 (inactive); in test [19], -0.606 (inactive). In addition, the z-score in test [20] was -1.58.

As for `O=C(NCC(F)(F)F)[C@@H]1c2ccccc2C(=O)N(Cc2ccccc2C(F)(F)F)[C@H]1c1ccc(CO)cc1`, the composite z-score is 0.38 in test [1]; -0.631 in test [6]; 0.0906 in test [7]; 0.702 in the test with Torsin-1A (Homo sapiens) [8]; -0.274 in the test with Torsin-1A (Homo sapiens) [9]; 0.0223 in test [10]. In addition, the composite z-score in test [12] was -0.0164. The z-score in [2] is -0.325 (inactive); in test [3], 0.266 (inactive); in [4] it was -0.295 (inactive); in [5], 1.02 (inactive); in test [11] it was 0.142 (inactive); in test [13] it was 1.45 (inactive). In addition, the z-score is 0.478 (inactive) in test [14]; 0.239 (inactive) in test [15]; 0.109 (inactive) in test [16]; -0.537 in test [17]; 0.536 (inactive) in [18]; 0.0258 (inactive) in [19]. The molecule further yielded a z-score in [20] of -0.284.

(Values after PubChem BioAssay.)
